Measurements as given in PubChem BioAssay.

Experiments:
[1] = test system: Human papillomavirus type 1a protein E7 (residues 44-93); assay: small molecules binding HPV E7 44-93 – biochemical, small-molecule microarray, residues 44-93, 635 nm fluorescence, primary screen (AID 1108); conditions: fluorescence 635 nm, higher = more signal;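 further: E7 fragment applied at 1 µg/mL in TBST for 1 h at 4 C; score combines spot fluorescence with its signal to noise ratio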
[2] = hepatitis C replication reporter changes, two-sided – Huh7 cells, luciferase reporter, HCV replication inhibitor project, primary screen (AID 1109); conditions: Huh7 HCV replicon luciferase reporter, 48 h; higher = more signal;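 further: huh7 hepatoma cells harbouring a luciferase neomycin HCV replicon reporter; luciferase luminescence as measure of HCV replicon replication; test concentration not given here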
[3] = target: Left-right determination factor 2 (Homo sapiens) (UniProt O00292); assay: small molecules binding LEFTY2 protein – biochemical, small-molecule microarray, 635 nm fluorescence scan, primary screen (AID 1110); conditions: higher = more signal
Chain of Left-right determination factor 2 (Homo sapiens) (O00292 whole entry, looked up): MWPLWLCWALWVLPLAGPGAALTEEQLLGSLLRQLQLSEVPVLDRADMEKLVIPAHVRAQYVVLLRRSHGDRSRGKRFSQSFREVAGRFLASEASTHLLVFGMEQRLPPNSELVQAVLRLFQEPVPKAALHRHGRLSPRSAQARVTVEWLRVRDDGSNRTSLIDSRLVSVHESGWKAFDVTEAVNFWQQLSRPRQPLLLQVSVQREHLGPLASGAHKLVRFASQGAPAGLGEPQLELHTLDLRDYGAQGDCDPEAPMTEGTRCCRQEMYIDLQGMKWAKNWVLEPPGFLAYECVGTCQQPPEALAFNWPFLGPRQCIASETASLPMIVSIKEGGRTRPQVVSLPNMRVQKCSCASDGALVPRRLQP

[4] = target: Calmodulin-1 (Homo sapiens) (UniProt P0DP23); assay: small molecules binding calmodulin-1 with EGTA – biochemical, small-molecule microarray, Cy5-labelled CALM1, profiling panel (AID 1111); conditions: Cy5-CALM1 binding fluorescence, higher = more signal;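 further: labelled calmodulin applied in Tris saline Tween buffer holding calcium plus EGTA and DTT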
[5] = target: Calmodulin-1 (Homo sapiens) (UniProt P0DP23); assay: small molecules binding Ca-loaded calmodulin-1 – biochemical, small-molecule microarray, Cy5-labelled CALM1, plus calcium, artefact control for SMM control-protein annotation, profiling panel (AID 1112); conditions: Cy5-CALM1 binding fluorescence, higher = more signal;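 further: score merges spot fluorescence with signal to noise from triplicate slides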
[6] = probe aWnt5a binding to arrayed compounds – biochemical, biotinylated probe, 635/667 nm fluorescence, primary screen (AID 1113); conditions: small-molecule microarray, higher = more signal;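 further: score merges 667 nm fluorescence intensity with signal-to-noise per printed feature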
[7] = probe aShh binding to arrayed compounds – biochemical, biotinylated probe, 635/667 nm fluorescence, primary screen (AID 1114); conditions: small-molecule microarray, higher = more signal;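 further: probe is biotin-labelled aShh protein from a stem cell growth factor screen; measures binding of labelled protein to compounds printed on the slide; score merges feature fluorescence at 667 nm with signal-to-noise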
[8] = probe aNog binding to arrayed compounds – biochemical, biotinylated probe, 635/667 nm fluorescence, primary screen (AID 1115); conditions: small-molecule microarray, higher = more signal;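 further: probe is biotinylated aNog protein used at 0.15 µg/mL for 1 h at 4 C; z-score combines 667 nm fluorescence of each spot with its signal to noise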
[9] = target: Torsin-1A-interacting protein 1 (Homo sapiens) (UniProt Q5JTV8); assay: compound microarray binding of lysate hLAP1 – cell lysate, small-molecule microarray, COS7 lysate, 635/667 nm fluorescence, primary screen (AID 1116); conditions: 635 nm fluorescence, higher = more signal
Chain of Torsin-1A-interacting protein 1 (Homo sapiens) (Q5JTV8 whole entry, looked up): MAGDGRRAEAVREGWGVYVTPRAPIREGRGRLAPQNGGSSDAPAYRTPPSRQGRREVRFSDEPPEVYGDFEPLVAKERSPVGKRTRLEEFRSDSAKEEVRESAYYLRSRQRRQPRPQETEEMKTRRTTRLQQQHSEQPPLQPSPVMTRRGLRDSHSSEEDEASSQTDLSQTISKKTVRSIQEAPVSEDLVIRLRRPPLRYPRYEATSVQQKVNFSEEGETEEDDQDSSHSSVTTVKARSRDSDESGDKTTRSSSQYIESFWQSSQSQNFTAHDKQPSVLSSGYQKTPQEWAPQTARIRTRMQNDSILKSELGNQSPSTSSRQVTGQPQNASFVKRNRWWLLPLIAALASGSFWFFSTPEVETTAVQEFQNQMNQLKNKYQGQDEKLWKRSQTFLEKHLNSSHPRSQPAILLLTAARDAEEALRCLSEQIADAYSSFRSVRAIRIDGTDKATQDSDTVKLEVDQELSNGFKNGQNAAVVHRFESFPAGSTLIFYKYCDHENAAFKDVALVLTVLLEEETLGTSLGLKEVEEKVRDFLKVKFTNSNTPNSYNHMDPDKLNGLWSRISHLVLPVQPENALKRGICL

[10] = target: Alpha-bungarotoxin (Bungarus multicinctus) (UniProt P60615); assay: compounds binding labelled alpha-BTX control protein – biochemical, small-molecule microarray, Alexa647 label, 635/667 nm fluorescence, artefact control for SMM control protein annotation, profiling panel (AID 1117); conditions: alpha-BTX-A647 binding fluorescence, higher = more signal
Chain of Alpha-bungarotoxin (Bungarus multicinctus) (P60615 whole entry, looked up): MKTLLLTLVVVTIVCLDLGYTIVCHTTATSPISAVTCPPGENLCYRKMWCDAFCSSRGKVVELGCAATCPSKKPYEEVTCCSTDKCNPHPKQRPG

Compound | composite z-score [1] | z-score [2] | composite z-score [3] | composite z-score [4] | composite z-score [5] | composite z-score [6] | composite z-score [7] | composite z-score [8] | composite z-score [9] | composite z-score [10]
C=C(/C(=C/C[C@@H](OC(=O)c1ccncc1)c1ccc(OCCO)cc1)c1cc(C(=O)OC)ccc1OC)C(C)C | 1.38 | -1.88 | -0.0398 | 0.356 | -0.252 | -0.0721 | -0.138 | -0.45 | 0.637 | 0.249
CC1CC/C=C\[C@H]2OC34C=CCN(C(C)C)C(=O)[C@H]3N(CCCCCO)C(=O)[C@@H]4C2C(=O)O1 (stereo not given in full) | -0.806 | 0.205 | -2.15 | -0.329 | 0.446 | -0.178 | -0.206 | 0.179 | -0.753 | -1.36
CC(=O)NCCCC[C@@H]1NC(=O)[C@@H]2C[C@H](C(=O)O)[C@H](c3ccc(O)cc3)N2C1=O | -0.745 | 0.117 | -2.7 | -0.329 | 0.104 | -0.184 | -0.221 | -0.33 | -0.998 | -0.371
[N-]=[N+]=Nc1ccccc1[C@H]1OC(c2ccc(OCCCO)cc2)=N[C@@]1(CCS(=O)(=O)c1ccccc1)C(=O)N1CCCCC1 | 1.44 | -1.05 | -0.149 | 1.48 | 0.956 | -0.0165 | 0.184 | 0.0127 | 1.27 | 2.21
O=C1C[C@]2(c3ccc([N+](=O)[O-])cc3)C(=O)N(Cc3ccccc3)c3cc(CO)ccc3[C@H]2N1CC12CC3CC(CC(C3)C1)C2 | -0.864 | -0.411 | -1.11 | -0.393 | -0.11 | -0.281 | -0.408 | -0.103 | -0.0647 | -0.814
O=C1OCC=C[C@H]2OC34C=CCN(c5ccc(Cl)cc5)C(=O)[C@H]3N(CCCCCO)C(=O)[C@@H]4[C@@H]12 (stereo not given in full) | -0.932 | -0.621 | -1.92 | -0.501 | 0.0666 | -0.172 | 0.0121 | 0.347 | 0.0462 | -1.64
C=CCN1Cc2ccccc2C[C@@]2(N=C(c3ccc(OCCCO)cc3)O[C@H]2c2ccccc2)C1=O | 1.46 | -3.08 | 0.473 | 2.97 | -0.398 | 0.0873 | 0.19 | -0.179 | 1.2 | 1.15
COCCCNC(=O)[C@@]1(Sc2ccc(C)cc2)CC(=O)N(C2Cc3ccccc3C2)[C@@H]1c1ccc(CO)cc1I | -0.499 | -1.05 | -1.31 | -0.176 | 0.0685 | -0.154 | -0.536 | -0.0621 | -0.354 | -0.0078
